ELG1 DNA repair: inhibitors of ELG1-dependent DNA repair in HEK293T cells; HEK293T ELG1-luciferase reporter, luminescence, 16 h; DNA damage induced by 5-fluorouridine; Potency, µM (titrated, usually from 46.1 µM), for the others: at the top dose activity change, negative = inhibition, most hits filed as inhibitors; 330,000 tested, 2.3% active; AID 504467; further: on the % scale 0 is the no-effect control and ±100 the full control effect; nearly all actives have a fitted effect of over 55% in size
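HEK293T cells expressing luciferase-tagged ELG1 (2,000/well) received 5-Fluorouridine plus compound or DMSO for 16 hr at 37 °C. Luciferase was read by ONE-Glo luminescence after 30 min at room temperature.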
SMN2 splice up: SMN2 splice variant enhancement; HEK293 SMN2-luciferase splicing reporter, luminescence, 30-36 h; Potency, µM (highest dose often 46.1 µM), for inactives: at the highest dose activity change, positive = activation, hits mostly activators; 210,000 tested, 2.8% active; further: % of control where 0% means no effect; nearly all actives have a fitted effect of over 55% in size
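qHTS luciferase splicing reporter: luminescence rises when SMN2 exon 7 is included in transfected HEK293 cells. Compound exposure lasted 30-36 h at 37C, with 4.5 mM final sodium butyrate as control, followed by a ONE-Glo read.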
ELG1 genotox: inducers of genotoxicity in HEK293T ELG1-luciferase cells; HEK293T ELG1-luciferase reporter, luminescence, 16 h; Potency, µM (doses to about 46 µM), without a hit: at the highest dose activity change, positive = activation, actives largely listed as activators; 330,000 tested, 1.3% active; further: % of control where 0% means no effect; nearly all actives have a fitted effect of over 60% in size
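HEK293T cells expressing luciferase-tagged ELG1 were exposed to compound or DMSO vehicle for 16 hr at 37 °C and 5% CO2. Luciferase activity was then measured with ONE-Glo after 30 min at room temperature.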
NPC1 prom act: NPC1 promoter activation | 320,000 tested, 2.4% active | Potency, µM (series often up to 9.22 µM), inactives show at the highest dose activation, hits mostly activators | Huh7 NPC1 promoter luciferase reporter, 24 h; further: % of control where 0% means no effect; nearly all actives have a fitted effect of over 60% in size
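Luciferase expression driven by the NPC1 promoter was measured in stably transfected Huh7 cells after a 24 h compound incubation, using a luciferase reagent and a luminescence read.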
FLuc counter: counter-screen for miR-21 project: firefly luciferase inhibitors or activators. purified FLuc, Km substrates, luminescence inhibition. AID 588342. 360,000 tested, 6.9% active. P08659. Potency, µM (doses to about 57.5 µM), without a hit: at the top dose activity change, negative = inhibition, hits mostly inhibitors;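 further: plate controls were vehicle for no effect and reference inhibitor for full effect; nearly all actives have a fitted effect of over 55% in size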
Target sequence (P08659 whole entry, looked up): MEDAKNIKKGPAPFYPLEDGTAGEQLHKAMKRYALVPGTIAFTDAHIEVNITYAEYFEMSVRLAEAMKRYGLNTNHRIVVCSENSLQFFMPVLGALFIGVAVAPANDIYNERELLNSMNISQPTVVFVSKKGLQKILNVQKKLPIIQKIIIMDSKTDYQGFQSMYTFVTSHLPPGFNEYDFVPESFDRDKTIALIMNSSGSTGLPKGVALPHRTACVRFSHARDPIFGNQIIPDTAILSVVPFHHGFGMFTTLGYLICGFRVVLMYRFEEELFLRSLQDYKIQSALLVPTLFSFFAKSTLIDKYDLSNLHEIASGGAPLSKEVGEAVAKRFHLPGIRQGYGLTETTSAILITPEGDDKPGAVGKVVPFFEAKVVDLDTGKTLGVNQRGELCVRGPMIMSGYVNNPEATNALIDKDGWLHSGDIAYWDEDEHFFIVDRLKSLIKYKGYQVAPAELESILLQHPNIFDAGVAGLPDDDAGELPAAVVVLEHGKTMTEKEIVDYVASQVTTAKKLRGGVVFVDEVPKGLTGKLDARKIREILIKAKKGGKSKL
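Biochemical qHTS of compounds, final roughly 60 µM downward over six points, against 10 nM purified firefly luciferase using Km concentrations of substrates (10 uM D-luciferin, 10 uM ATP) in Tris acetate pH 7.5 buffer; luminescence output.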
Rab9 prom act: activators of Rab9 promoter; Huh7 Rab9 promoter-luciferase reporter, luminescence, 24 h; Potency, µM (doses to about 9.22 µM), inactives show at the top dose activation, negative = inhibition, hits mostly activators; 320,000 tested, 2.8% active; AID 485297; further: % of control where 0% means no effect; nearly all actives have a fitted effect of over 60% in size
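Quantitative HTS format; Huh7 Rab9-luciferase reporter cells (1500/well) receive compound 2 h post-plating, incubate 24 h at 37 °C, then get luciferase reagent for 10 min before luminescence reading.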
* marks the source's active call; other numbers are inactive results; ? = inconclusive; . = not tested or not shown; [ ] = remark or other dose. In the library only some 9.3% were active in any assay of this set; here they are far more common. The call rests on the fitted dose curve; in most records, active means well fitted curve in the direction sought with a large enough effect; inconclusive means small, poorly fitted or top-dose-only effect, or another doubt; inactive means no such curve, though single readings can be large; an effect the other way counts as inactive or inconclusive. Potency means the concentration at half of the fitted maximal effect.

SMILES	ELG1 DNA repair	SMN2 splice up	ELG1 genotox	NPC1 prom act	FLuc counter	Rab9 prom act
Cc1cccc(CSc2nnc([C@@H]3CCCN3C(=O)OC(C)(C)C)o2)c1	2.7%	.	-4.9%	-6.4%	-3.0%	-0.1%
CCOc1ccc2oc(C(=O)Nc3cc(C)ccn3)c(C)c2c1	?	.	?	0.631µM*	0.338µM*	0.501µM*
CCOC(=O)NC(=S)Nc1ccc(OC)cc1	?	14.1%	14.7%	11.8%	-15.1%	19.7%
CCOC(=O)c1c(C)[nH]c(C(=O)COC(=O)c2cnccn2)c1C	6.0%	.	0.1%	-2.0%	?	-3.4%
CCOc1ccccc1CNC(=O)CCn1ccc2cc(S(=O)(=O)N3CCCCC3)ccc21	0.8%	.	-7.5%	-0.6%	1.9%	-2.6%
COC(=O)c1ccccc1NC(=O)CN1CCc2ccccc2C1	14.6%	.	-0.9%	-1.5%	0.3%	-3.8%
CC1=NN(c2ccc(Br)cc2)C(=O)/C1=C/c1ccc(-c2ccccc2C(=O)O)o1	-3.9%	.	-2.9%	-0.5%	26.9µM*	-1.5%
CCN1CCN(c2cc(C)c3cc(NC(=O)c4ccc(C)c(C)c4)ccc3n2)CC1	6.2%	.	9.7%	21.2%	21.3µM*	6.8%[1.84 µM]
O=C(N/N=C/c1ccc(O)c(O)c1)NC12CC3CC(CC(C3)C1)C2	-3.6%	.	3.2%	-6.4%	-13.8%	0.2%[1.84 µM]
Cc1ccc(CNC(=O)CCNS(=O)(=O)c2ccc3c(c2)CCCC(=O)N3)cc1	.	.	.	.	-9.6%	.
CSc1ccccc1NC(=O)Nc1cccc(Cl)c1	-29.3%	19.1%	1.0%	11.4%	23.9µM*	12.6%
c1cnc(N2CCN(c3ncnc4c3oc3ccccc34)CC2)nc1	6.3%	.	12.4%	-1.7%	-0.8%	8.5%
C[n+]1cc[nH]c1SCC(=O)c1ccc(Cl)cc1	0.0%	?	?	24.5%	.	?
CC(OC(=O)Cn1c(C(F)(F)F)nc2ccccc21)C(=O)N1CCCc2ccccc21 (stereo not given)	-9.8%	2.8%	-2.2%	-4.5%	0.6%	-0.5%
Cc1cccc(NC(=O)c2ccc(F)c(S(=O)(=O)N3CCN(c4ccc(F)cc4)CC3)c2)c1	.	.	.	.	2.6%	.
Cc1ccc(NC(=O)CCCc2ccccc2)nc1	?	15.8µM*	?	?	16.9µM*	3.98µM*
O=C(c1cc(-c2cccs2)nc2ccccc12)N1CCN(S(=O)(=O)c2ccccc2)CC1	16.4µM*	-8.9%	-2.7%	-1.8%	?	-5.0%
O=C(Nc1onc2c1CCCC2)c1ccc(Cl)cc1	.	8.91µM*	.	.	1.9µM*	.
Cc1cc(NC(=O)C2CCCCC2)ncc1NC(=O)c1ccccn1	0.1%	8.1%	8.7%	9.0%	-27.4%	29.5%
COc1ccccc1N1CCN(C(=O)c2cccc3c(=O)c(C)c(-c4ccccc4)oc23)CC1	20.6µM*	-3.3%	-10.2%	-4.3%	0.3%	2.7%
O=C(CSc1nc2c(c(=O)n1-c1ccc(Cl)cc1)SCC2)NCC1CCCO1 (stereo not given)	.	-11.2%	.	.	1.8%	.
COc1ccccc1-c1noc(-c2cc(OC)c(OC)c(OC)c2)n1	11.6µM*	16.8%	-0.2%	-0.1%	-20.4%	-5.7%
Cc1ccccc1C(=O)NNc1ncnc2c1cnn2C	8.6%	8.8%	7.1%	-1.5%	4.0%	-1.7%
Cc1ccc(NC(=O)COC(=O)COc2ccc(Cl)cc2C)c([N+](=O)[O-])c1	8.2%	5.5%	2.2%	-2.1%	0.8%	-1.3%
COc1ccc2nc(Nc3sc4c(c3C(N)=O)CCCC4)sc2c1	?	29.3%	17.0%	7.6%	10.7µM*	2.6%
Cc1cccc(NC(=O)CSc2nc(C)nc3c2c(=O)n(C)c(=O)n3C)c1	-9.3%	-18.7%	15.7%	-1.3%	8.1%	-7.3%
O=C(Nc1ccc(F)c(Cl)c1)c1nsc(Cl)c1Cl	?	.	20.6µM*	2.24µM*	2.39µM*	2.82µM*
